The structures appear in SMILES notation. Hit rate of the full screen: of about 68,000 compounds, about 2,700 (4%) showed an effect of 50% or more. The list comes from a sample in which strong results are over-represented; it also holds similar structures and randomly drawn compounds.

The experiment concerns Plasmodium berghei. In words: Screen against P. berghei liver stage (PbLuc), transformed with Luciferase, at 2uM. The format is functional, HepG2. The conditions noted are these: tested at 2 uM.
Consider `Cc1oc(NC(=O)C(C)N2CCN(CCO)CC2)c(C#N)c1C` (stereo not drawn), for which the INHIBITION is 51.08%. To `Cc1oc(NC(=O)C(C)N2CCN(C(=O)C3CC3)CC2)c(C#N)c1C` (stereo not drawn) belongs 30.59%; to `Cc1oc(NC(=O)C(C)N2CCN(C(C)(C)CO)CC2)c(C#N)c1C` (stereo not drawn), 10.1%.

As to `Cn1ncc2c1CN(Cc1cccnc1)CC2COCC1CC1` (stereo not drawn), the INHIBITION is recorded as -12.27%. To `CCCN1CCN(C(=O)c2ccn(COc3ccc(F)cc3)n2)CC1` belongs -15.49%. On to `COCCC(=O)NCC1COc2cc(OC)ccc2C1` (stereo not drawn), for which the INHIBITION stood at -26.75%. To `CC(C)Oc1ncnc2c1CCN(Cc1ccco1)CC2` belongs 27.44%; to `COC1CCN(CCNC(=O)NCC(C)c2cccc(C)c2)CC1` (stereo not drawn), 38.83%. To `COc1cccc(N2CCN(CC[C@H](O)c3ccccc3)CC2=O)c1` belongs 61.75%. Then `CC(C)c1nc(C2CCCN(C(=O)c3ccc4[nH]cnc4c3)C2)no1` (stereo not drawn), with 33.91%; and `Cc1nnc(CSCc2ccc(OCC(F)(F)F)nc2)o1`, with 8.78%; and `CN(CCc1ccccc1)Cc1cc(C(=O)N2CCN(C)C(=O)C2)no1`, with -64.43%.

On to `COCc1cnc2n1CCN(C(=O)c1ccc3ccccc3n1)C2C` (stereo not drawn), for which the INHIBITION worked out at 53.08%.

`COCCNC(=O)c1cc(C2CC2)nc2onc(C3CCNC3)c12` (stereo not drawn): the INHIBITION is 5.75%. Then `Cc1ccc([C@]2(O)CC[C@H]3CN(Cc4ccncc4)C[C@H]32)nc1`, with 51.35%; and `COc1cc(NC(=O)c2cc(C)sc2C)c(C(=O)N(C)C)cc1OC`, with 58.24%; and `CCn1cc(NC(=O)C2CCN(Cc3nc(C)c(C)s3)CC2)cn1`, with -3.36%. In the case of `Cn1cc(C[C@H]2[C@H](O)CCN2Cc2ccncc2)cn1`, the INHIBITION was found to be 20.41%. Then `CCOc1cccc(C(C)NC(=O)N2CCC3(CC2)OCCO3)c1` (stereo not drawn), with 58.01%; and `Cc1ccc(N2CC3(COCCN(Cc4ccncc4)C3)OCC2=O)s1` (stereo not drawn), with -37.34%; and `O=C(NCc1cncc2c1CCN(C1CCOCC1)C2)c1ccno1`, with 36.06%. Then `Cc1ncsc1CN(Cc1ccccc1)Cc1ccncc1`, with 61.06%; and `Fc1ccc2nc([C@H]3CCNC3)[nH]c2c1`, with -11.34%. Take `O=C(c1cnccn1)N1CCCC(Cc2cccc3ncccc23)C1` (stereo not drawn): the INHIBITION was -3.58%. To `O=C(c1nc(Cc2c[nH]c3ccccc23)no1)N1CCOCC1` belongs -33.88%; to `OCC1(O)CCN(c2ncccc2C(F)(F)F)CC1`, 65.3%. Then `CCS(=O)(=O)CCN1CCCC1c1noc(C)n1` (stereo not drawn), with 49.02%; and `O=C1CCCN1Cc1nnn2c1CN(c1ncccn1)CCC2`, with 1.48%. As for `CSCCCNC(=O)Nc1cccc(-c2nccn2C)c1`, the INHIBITION is recorded as 11.78%. Regarding `CCN(Cc1nnsc1Cl)C(C)c1ccc(C#N)cc1` (stereo not drawn), the INHIBITION was determined as 56.49%.

With `CC(=O)N(Cc1ncc(C)o1)C1CCN(Cc2cccnc2)C1` (stereo not drawn), the INHIBITION is 41.72%. Then `CN(Cc1c(F)cccc1Cl)C(=O)c1cnn(CCN2CCOCC2)c1`, with -9.03%; and `CN(C)CCNc1cc(-c2ncccc2Cl)c2cc[nH]c2n1`, with 10.22%; and `CN(C)C(=O)CN1C[C@H]2CCN(Cc3ccccc3)CC[C@H]2S1(=O)=O`, with -10.78%.

As for `CC(C)CN1CCN(C(=O)CCn2cccn2)CC1`, the INHIBITION is listed as 0.74%. As for `O=C(Cc1c[nH]c2ccccc12)N1CCN(C(=O)c2ccoc2)CC1`, the INHIBITION was found to be 54.49%. Then `COc1ncc(NCc2cccc(C#N)c2)cc1C(N)=O`, with -7.69%. To `COc1ccc2nnc(CCC(=O)Nc3nc4c(s3)CCC4)n2n1` belongs 58.29%; to `Cc1nnc(N2CCOC(C)(C(=O)N(C)C)C2)c2ccccc12` (stereo not drawn), 29.68%. Then `Cc1cc(C2CCCN(S(=O)(=O)N(C)C)C2)ccn1` (stereo not drawn), with -5.34%.

Turning to `CCOc1cc(C(=O)N2CCCC(c3noc(C)n3)C2)ccn1` (stereo not drawn), the INHIBITION came to -29.94%. To `O=C(CN1C(=O)CCC1=O)N1CCC(CSCc2ccco2)CC1` belongs 44.23%. Then `O=C([C@@H]1COC[C@H]2CN(c3ccncn3)C[C@H]21)N1CCCCO1`, with 40.64%; and `CCS(=O)(=O)Nc1cnn(Cc2cccc(Cl)c2)c1`, with 20.19%; and `O=C(N1CCCC1)N1CCOCC2(C1)CN(c1ccccc1)C(=O)CO2` (stereo not drawn), with 56.38%.

For `COc1ccc(C(=O)N2CCOc3ccncc32)cc1`, the INHIBITION is recorded as -21.39%. To `CCCn1c(C)c(CC(=O)NCCOC)c2c1CC(C)(C)CC2=O` belongs 18.91%.

With `CCOc1cc(C(=O)N2CCCC(c3noc(C(C)C)n3)C2)ccn1` (stereo not drawn), the INHIBITION was 64.16%. Regarding `Cc1ccc(OC2CCN(S(=O)(=O)N(C)C)CC2)nc1`, the INHIBITION was 15.75%.

As for `CCOc1cc(C(=O)N2CCCC(c3noc(CC)n3)C2)ccn1` (stereo not drawn), the INHIBITION worked out at 43.79%. To `COc1c(CNC2CCOc3c(Cl)cccc32)c(C)nn1C` (stereo not drawn) belongs 24.64%; to `Cc1ccc(-n2ccnc2)c(C(=O)NCCOCC(F)(F)F)c1`, 16.98%. For `CCOc1ccc(CN(C)C(=O)NC(C)c2nncn2C)cc1` (stereo not drawn), the INHIBITION is -27.75%. For `N#Cc1c(-c2ccccc2)csc1N`, the INHIBITION is 30.76%.

In the case of `CC1CCN(C(=O)CN2CCC(c3n[nH]c(C4CC4)n3)CC2)CC1`, the INHIBITION came out at -35.26%. Then `Cc1nn(C)c(C)c1CCC(=O)NCC1(C(N)=O)CCOCC1`, with 25.73%. To `Cn1cc(CN2CCc3c(COCC4CC4)cncc3C2)cn1` belongs -11.66%.

On to `CCN(CC(=O)N(C)C)C(=O)c1ccc(-c2nc(C)cs2)cc1`, for which the INHIBITION is on record as 53.81%. Then `O=C(CN1CCC(c2cccc(F)c2)C1)NCc1ccco1` (stereo not drawn), with 51.21%.

As to `CC(C)c1ncncc1C(=O)N1CCN(Cc2ccsc2)CC1`, the INHIBITION was 58.05%. To `O=C(Nc1cnccn1)[C@@H]1COC[C@H]2CN(C3CCCC3)C[C@H]21` belongs -31.17%.

With `CCc1nn(C)c(CC)c1CNC(=O)Nc1cccc2c1CCN2C`, the INHIBITION was -1.56%.

Turning to `CSCCCN1CCCC1c1noc(C)n1` (stereo not drawn), the INHIBITION is reported as -8.84%. To `Cc1ccnc(C2CCN(c3ccnc(C)n3)C2)n1` (stereo not drawn) belongs 17.24%; to `NCC1(c2cccc(C(F)(F)F)c2)CCC1`, 39.97%. Then `O=C(CCN1CCOC1=O)Nc1cnn(-c2ccccc2Cl)c1`, with 51.46%; and `CNC(=O)C1CCN(C(=O)CCn2cccn2)CC1`, with -84.03%. With `CC(C)NC(=O)N1CC(=O)c2sc(Nc3ccc(C#N)cc3)nc2C1`, the INHIBITION is on record as -42.69%.

As to `O=C1CC(c2ccc(O)cc2)c2sc(C(=O)O)c(-c3ccccc3)c2N1` (stereo not drawn), the INHIBITION is on record as 20.4%. To `CN(C)c1cc(CNC(=O)CC2CCCCC2)ccn1` belongs 55.33%. With `COCC(=O)N1CC(C(=O)NCC2CC2)C2(CCOCC2)C1` (stereo not drawn), the INHIBITION is -13.16%. To `CCc1cc(NC2CCN(CC(N)=O)CC2)nc(N2CCCCC2)n1` belongs -69.81%; to `CCn1cnnc1CNC(=O)N(C)Cc1ccc2c(c1)OCCO2`, -16.42%. Then `COCc1ncc(-c2nccn2CCn2cnnc2)cn1`, with -0.15%. To `CC(C)Oc1cccc(CNC(=O)N2CCC(N3CC=CC3)C2)c1` (stereo not drawn) belongs -21.25%. Turning to `CNc1nc(C(=O)N2CCN(c3cc(C)nc(C)c3)CC2)cs1`, the INHIBITION was found to be 7.64%. Then `COCCCNC(=O)NCc1nc(C)c(C)o1`, with -62.18%. Then `Cc1cccc(N2CC3(CCN(c4nncs4)C3)CC2=O)c1` (stereo not drawn), with 5.77%; and `CCn1cncc1Cn1cccc(C(F)(F)F)c1=O`, with 10.1%. To `Cc1ccc(C(=O)N2C[C@@H]3CCCO[C@@H]3[C@H](N3CCOCC3)C2)cn1` belongs -35.23%; to `CN1CCN(C(=O)NC2CCCC2)Cc2cccnc21`, 11.87%. Consider `CC(C)(NCC(=O)NCCC#N)c1ccc2c(c1)OCCO2`, for which the INHIBITION was -9.66%. To `CC(NC(=O)N1CCCCCC1)c1ccc(S(N)(=O)=O)cc1` (stereo not drawn) belongs -36.8%; to `CC(c1cccc(O)c1)N(C)S(=O)(=O)c1cccnc1` (stereo not drawn), -18.09%. For `CS(=O)(=O)c1cnc(N2CCCC2)nc1C1CCN(C(=O)C2CC2)CC1`, the INHIBITION is on record as -44.33%.

On to `CCn1cc(-c2cc(-c3ccn(C)c3)nc(N)c2C#N)cc1C#N`, for which the INHIBITION is recorded as 17.19%. For the molecule `Cc1nnc(N2CCOC(C)(C(=O)NC3CCCC3)C2)c2ccccc12` (stereo not drawn), the INHIBITION was determined as 51.88%. To `CC(=O)N(Cc1noc(C)n1)C1CCN(Cc2ccccn2)C1` (stereo not drawn) belongs 6.31%; to `O=C(C1CCC1)N1CCCC1c1nnc2n1CCCCC2` (stereo not drawn), 41.56%. On to `O=C1CC(NS(=O)(=O)c2ccc3ccccc3c2)CN1` (stereo not drawn), for which the INHIBITION is reported as 2.11%. As for `COCc1cnc2n1CCN(C1CCCC1)C2C` (stereo not drawn), the INHIBITION worked out at 0.42%. For the molecule `CS(=O)(=O)N1C[C@H]2CC[C@@H](C1)N(C(=O)CCc1n[nH]c3c1CCCC3)C2`, the INHIBITION was determined as -4.58%. Then `CCN(C(=O)NCCc1ccccc1Cl)C(C)CS(C)(=O)=O` (stereo not drawn), with 34.46%. To `COc1ccc(CCN2CCCC(CN(C)Cc3[nH]cnc3C)C2)cc1` (stereo not drawn) belongs 52.31%. To `COc1ccc(C2CC(=O)NCc3nc4ccccn4c32)cn1` (stereo not drawn) belongs 54.3%; to `CNC(=O)C1(C)CN(c2nnc(C)c3ccccc23)CCO1` (stereo not drawn), 31.39%; to `CC(=O)c1ccc(-c2cnn(CC(=O)Nc3cc(C)nn3C)c2)nc1`, 36.09%.

On to `O=C(O)c1ccnc(SCC(=O)c2ccccc2)c1`, for which the INHIBITION is listed as 25.23%.

On to `COCc1cnc2n1CCN(C(=O)C1=CCCCC1)C2C` (stereo not drawn), for which the INHIBITION was determined as 11.55%. In the case of `CC(=O)N(Cc1noc(C)n1)C1CCN(Cc2ccccc2C#N)C1` (stereo not drawn), the INHIBITION is listed as -21.31%.

In the case of `CC(C)(C)c1nc(NS(=O)(=O)c2ccc(F)cc2)no1`, the INHIBITION is -56.23%. In the case of `CC(C)NC(=O)CCNC(=O)CCc1cc(Cl)cs1`, the INHIBITION is recorded as -31.42%. To `CN(Cc1ccncc1)CC(c1cccs1)N1CCOCC1` (stereo not drawn) belongs -10.66%.

Values taken from ChEMBL document CHEMBL4513216, “Probing the Open Global Health Chemical Diversity Library for Multistage-Active Starting Points for Next-Generation Antimalarials” (ACS Infect Dis, 2020).
